# According to the supplement of paper PMC8728848:
# About 410 targets per protein were measured; listed, in parts, are those with the strongest signals and a random draw of the rest.
# Experiments:
# Test in all cases: glycan array binding signal (z-score within array); higher = stronger binding
# Conditions in all cases: glycan notation: IUPAC condensed, linker removed
# [1] = target: Fuc(a1-2)Gal(b1-3)GalNAc(a1-3)[Fuc(a1-2)]Gal(b1-4)GlcNAc
# In short: (§1)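 Glycan array data came from 3228 arrays in the Consortium for Functional Glycomics database, and only arrays with an available protein sequence were kept. Glycan names were put into IUPAC-condensed notation, and columns mapping to the same glycan were averaged. The binding signal is a within-array Z-score, averaged across arrays of one protein sequence run at different concentrations or buffers and across linkers. A negative Z-score can be read as non-binding.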
# [2] = target: Fuc(a1-2)Gal(b1-4)GlcNAc(b1-2)Man(a1-3)[Fuc(a1-2)Gal(b1-4)GlcNAc(b1-2)Man(a1-6)]Man(b1-4)GlcNAc(b1-4)[Fuc(a1-6)]GlcNAc
# In short: as §1
# [3] = target: Fuc(a1-2)Gal(b1-4)[Fuc(a1-3)]GlcNAc(b1-2)[Fuc(a1-2)Gal(b1-4)[Fuc(a1-3)]GlcNAc(b1-4)]Man(a1-3)[Fuc(a1-2)Gal(b1-4)[Fuc(a1-3)]GlcNAc(b1-2)Man(a1-6)]Man(b1-4)GlcNAc(b1-4)GlcNAc
# In short: as §1
# [4] = target: Fuc(a1-2)Gal(b1-4)[Fuc(a1-3)]GlcNAc(b1-3)Gal(b1-4)[Fuc(a1-3)]GlcNAc(b1-3)Gal(b1-4)[Fuc(a1-3)]GlcNAc
# In short: as §1
# [5] = target: Fuc(a1-2)Gal6S(b1-3)GlcNAc6S
# In short: as §1
# [6] = target: Fuc(a1-2)[Gal(a1-3)]Gal(b1-4)GlcNAc(b1-2)Man
# In short: as §1
# Fuc(a1-3)GlcNAc = target: Fuc(a1-3)GlcNAc
# In short: as §1
# [7] = target: Fuc(a1-3)[Gal(b1-4)]GlcNAc
# In short: as §1
# [8] = target: Fuc(a1-3)[GalNAc(b1-4)]GlcNAc
# In short: as §1
# [9] = target: Gal(a1-3)Gal(b1-3)[Fuc(a1-4)]GlcNAc(b1-2)Man(a1-3)[Gal(a1-3)Gal(b1-3)[Fuc(a1-4)]GlcNAc(b1-2)Man(a1-6)]Man(b1-4)GlcNAc(b1-4)GlcNAc
# In short: as §1
# Gal(a1-3)Gal(b1-4)Glc = target: Gal(a1-3)Gal(b1-4)Glc
# In short: as §1
# [10] = target: Gal(a1-3)[Gal(a1-4)]Gal(b1-4)GlcNAc
# In short: as §1
# [11] = target: Gal(b1-3)GlcNAc(b1-6)Gal(b1-4)GlcNAc
# In short: as §1
# [12] = target: Gal(b1-4)GlcNAc(b1-3)Gal(b1-3)GlcNAc
# In short: as §1
# [13] = target: Gal(b1-4)GlcNAc(b1-3)Gal(b1-4)GlcNAc(b1-2)Man(a1-3)[Gal(b1-4)GlcNAc(b1-3)Gal(b1-4)GlcNAc(b1-2)Man(a1-6)]Man(b1-4)GlcNAc(b1-4)GlcNAc
# In short: as §1
# [14] = target: Gal(b1-4)GlcNAc(b1-3)Gal(b1-4)GlcNAc(b1-3)Gal(b1-4)GlcNAc
# In short: as §1
# [15] = target: Gal(b1-4)GlcNAc(b1-3)Gal(b1-4)GlcNAc(b1-3)Gal(b1-4)GlcNAc(b1-2)Man(a1-3)[Gal(b1-4)GlcNAc(b1-3)Gal(b1-4)GlcNAc(b1-3)Gal(b1-4)GlcNAc(b1-2)Man(a1-6)]Man(b1-4)GlcNAc(b1-4)GlcNAc
# In short: as §1
# [16] = target: Gal(b1-4)GlcNAc(b1-3)Gal(b1-4)GlcNAc(b1-3)Gal(b1-4)GlcNAc(b1-3)Gal(b1-4)GlcNAc(b1-2)[Gal(b1-4)GlcNAc(b1-3)Gal(b1-4)GlcNAc(b1-3)Gal(b1-4)GlcNAc(b1-3)Gal(b1-4)GlcNAc(b1-6)]Man(a1-6)[Gal(b1-4)GlcNAc(b1-3)Gal(b1-4)GlcNAc(b1-3)Gal(b1-4)GlcNAc(b1-3)Gal(b1-4)GlcNAc(b1-2)Man(a1-3)]Man(b1-4)GlcNAc(b1-4)[Fuc(a1-6)]GlcNAc
# In short: as §1
# [17] = target: Gal(b1-4)GlcNAc(b1-3)Gal(b1-4)GlcNAc(b1-3)Gal(b1-4)GlcNAc(b1-3)Gal(b1-4)GlcNAc(b1-3)Gal(b1-4)GlcNAc(b1-2)[Gal(b1-4)GlcNAc(b1-3)Gal(b1-4)GlcNAc(b1-3)Gal(b1-4)GlcNAc(b1-3)Gal(b1-4)GlcNAc(b1-3)Gal(b1-4)GlcNAc(b1-6)]Man(a1-6)[Gal(b1-4)GlcNAc(b1-3)Gal(b1-4)GlcNAc(b1-3)Gal(b1-4)GlcNAc(b1-3)Gal(b1-4)GlcNAc(b1-3)Gal(b1-4)GlcNAc(b1-2)Man(a1-3)]Man(b1-4)GlcNAc(b1-4)[Fuc(a1-6)]GlcNAc
# In short: as §1
# [18] = target: Gal(b1-4)GlcNAc(b1-6)Gal(b1-4)GlcNAc
# In short: as §1
# Gal3S(b1-3)GlcNAc = target: Gal3S(b1-3)GlcNAc
# In short: as §1
# Gal3S6S(b1-4)GlcNAc6S = target: Gal3S6S(b1-4)GlcNAc6S
# In short: as §1
# [19] = target: GalNAc(b1-4)GlcNAc(b1-2)Man(a1-3)[GalNAc(b1-4)GlcNAc(b1-2)Man(a1-6)]Man(b1-4)GlcNAc(b1-4)GlcNAc
# In short: as §1
# [20] = target: GlcNAc(a1-4)Gal(b1-4)GalNAc
# In short: as §1
# [21] = target: GlcNAc(b1-3)Gal(b1-4)GlcNAc(b1-2)Man(a1-3)[GlcNAc(b1-3)Gal(b1-4)GlcNAc(b1-2)Man(a1-6)]Man(b1-4)GlcNAc(b1-4)[Fuc(a1-6)]GlcNAc
# In short: as §1
# [22] = target: GlcNAc(b1-3)Gal(b1-4)GlcNAc(b1-3)Gal(b1-4)GlcNAc(b1-2)Man(a1-3)[GlcNAc(b1-3)Gal(b1-4)GlcNAc(b1-3)Gal(b1-4)GlcNAc(b1-2)Man(a1-6)]Man(b1-4)GlcNAc(b1-4)GlcNAc
# In short: as §1
# [23] = target: GlcNAc(b1-3)Gal(b1-4)GlcNAc(b1-3)Gal(b1-4)GlcNAc(b1-2)Man(a1-3)[GlcNAc(b1-3)Gal(b1-4)GlcNAc(b1-3)Gal(b1-4)GlcNAc(b1-2)Man(a1-6)]Man(b1-4)GlcNAc(b1-4)[Fuc(a1-6)]GlcNAc
# In short: as §1
# [24] = target: GlcNAc6S(b1-3)Gal(b1-4)GlcNAc
# In short: as §1
# Kdn(a2-3)Gal(b1-3)GlcNAc = target: Kdn(a2-3)Gal(b1-3)GlcNAc
# In short: as §1
# [25] = target: Man(a1-2)Man(a1-3)[Man(a1-6)]Man(a1-6)[Man(a1-2)Man(a1-3)]Man(b1-4)GlcNAc(b1-4)GlcNAc
# In short: as §1
# [26] = target: Man(a1-2)Man(a1-6)[Man(a1-3)]Man(a1-6)[Man(a1-2)Man(a1-2)Man(a1-3)]Man
# In short: as §1
# [27] = target: Man(a1-3)[Man(a1-6)]Man(a1-6)[Man(a1-2)Man(a1-3)]Man(b1-4)GlcNAc(b1-4)GlcNAc
# In short: as §1
# [28] = target: Man(a1-3)[Man(a1-6)]Man(a1-6)[Man(a1-3)]Man(b1-4)GlcNAc(b1-4)GlcNAc
# In short: as §1
# Man(b1-4)GlcNAc = target: Man(b1-4)GlcNAc
# In short: as §1
# [29] = target: Neu5Ac(a2-3)Gal(b1-3)GalNAc(b1-3)Gal(a1-4)Gal(b1-4)Glc
# In short: as §1
# [30] = target: Neu5Ac(a2-3)Gal(b1-3)GlcNAc(b1-2)Man
# In short: as §1
# [31] = target: Neu5Ac(a2-3)Gal(b1-4)GlcNAc
# In short: as §1
# [32] = target: Neu5Ac(a2-3)Gal(b1-4)GlcNAc(b1-2)Man(a1-3)[Neu5Ac(a2-3)Gal(b1-4)GlcNAc(b1-2)Man(a1-6)]Man(b1-4)GlcNAc(b1-4)[Fuc(a1-6)]GlcNAc
# In short: as §1
# [33] = target: Neu5Ac(a2-3)Gal(b1-4)GlcNAc(b1-2)[Neu5Ac(a2-3)Gal(b1-4)GlcNAc(b1-4)]Man(a1-3)[GlcNAc(b1-4)][Neu5Ac(a2-3)Gal(b1-4)GlcNAc(b1-4)Man(a1-6)]Man(b1-4)GlcNAc(b1-4)GlcNAc
# In short: as §1
# [34] = target: Neu5Ac(a2-3)Gal(b1-4)[Fuc(a1-3)]GlcNAc(b1-3)Gal(b1-4)[Fuc(a1-3)]GlcNAc(b1-3)Gal(b1-4)[Fuc(a1-3)]GlcNAc
# In short: as §1
# [35] = target: Neu5Ac(a2-3)[Neu5Ac(a2-6)]GalNAc
# In short: as §1
# [36] = target: Neu5Ac(a2-6)Gal(b1-4)GlcNAc(b1-2)Man(a1-3)[GlcNAc(b1-4)][Neu5Ac(a2-6)Gal(b1-4)GlcNAc(b1-2)Man(a1-6)]Man(b1-4)GlcNAc(b1-4)GlcNAc
# In short: as §1
# [37] = target: Neu5Ac(a2-8)Neu5Gc(a2-3)Gal(b1-4)GlcNAc
# In short: as §1
# [38] = target: Neu5Gc(b2-6)Gal(b1-4)GlcNAc
# In short: as §1
binder,measurement,setting,value
PX14379D-pdi-530-26-530 (Parabacteroides distasonis) (protein) DETVYDKLPADDFGQSTAELNALIGNSHNTMKKFWTEYMHLSECSGSMAVTPTRRGGDWYDGGQYREIYMHTWTSQTSRVKSAWKAATEAIGTCNEAIRKLQNSEILTEEEKAQDVADLRGVRAFWIYVMMDYWGNIPLLTEFHPTDKVFPGNSSRQEVFDWLIQEVEEIKDICPPATTENYGSFTQGAAYSLLAKLYLNAEAWGVTFSGNAYQKVIDNCDKVMAMGYILEPNWKDNFSVTNENSKEAILAATFSSSDTGNDGNVKNELHNNTLHYKDYLSLGITASGTWNGICAQPEYVRLFDEEDARLDGTFLTGLMIDKSTGKPIMTDHNNELNHTIDVNMIPGMEYDGTNWSAVEQHDGARCFKWEFASDLTSSMGNDFHIFRLADIYLMKAEALLRGGGSVSEATALVNTIRERGYGNSDHNYATVTLKEVQLERRLELAWEVYSRQDDIRFGCFTTGMWPQSNCERKADDYLKLLPVSQDAWQVNPNLKQNPGYAAFSK,glycan array binding signal (z-score),[1],-1.42
same,glycan array binding signal (z-score),[2],-0.233
same,glycan array binding signal (z-score),[3],-0.436
same,glycan array binding signal (z-score),[4],2.52
same,glycan array binding signal (z-score),[5],2.88
same,glycan array binding signal (z-score),[6],1.09
same,glycan array binding signal (z-score),Fuc(a1-3)GlcNAc,-0.715
same,glycan array binding signal (z-score),[7],-0.689
same,glycan array binding signal (z-score),[8],-0.221
same,glycan array binding signal (z-score),[9],2.48
same,glycan array binding signal (z-score),Gal(a1-3)Gal(b1-4)Glc,-0.838
same,glycan array binding signal (z-score),[10],4.67
same,glycan array binding signal (z-score),[11],-1.22
same,glycan array binding signal (z-score),[12],-1.08
same,glycan array binding signal (z-score),[13],2.97
same,glycan array binding signal (z-score),[14],-0.298
same,glycan array binding signal (z-score),[15],1.92
same,glycan array binding signal (z-score),[16],3.06
same,glycan array binding signal (z-score),[17],1.59
same,glycan array binding signal (z-score),[18],0.063
same,glycan array binding signal (z-score),Gal3S(b1-3)GlcNAc,-0.593
same,glycan array binding signal (z-score),Gal3S6S(b1-4)GlcNAc6S,2.52
same,glycan array binding signal (z-score),[19],2.64
same,glycan array binding signal (z-score),[20],-0.622
same,glycan array binding signal (z-score),[21],0.749
same,glycan array binding signal (z-score),[22],2.91
same,glycan array binding signal (z-score),[23],2.19
same,glycan array binding signal (z-score),[24],0.56
same,glycan array binding signal (z-score),Kdn(a2-3)Gal(b1-3)GlcNAc,-0.752
same,glycan array binding signal (z-score),[25],-1.26
same,glycan array binding signal (z-score),[26],-0.013
same,glycan array binding signal (z-score),[27],-0.447
same,glycan array binding signal (z-score),[28],-0.474
same,glycan array binding signal (z-score),Man(b1-4)GlcNAc,-1.02
same,glycan array binding signal (z-score),[29],0.43
same,glycan array binding signal (z-score),[30],0.26
same,glycan array binding signal (z-score),[31],-0.826
same,glycan array binding signal (z-score),[32],0.415
same,glycan array binding signal (z-score),[33],-0.482
same,glycan array binding signal (z-score),[34],-0.094
same,glycan array binding signal (z-score),[35],-1.44
same,glycan array binding signal (z-score),[36],0.549
same,glycan array binding signal (z-score),[37],12.8
same,glycan array binding signal (z-score),[38],-0.722
